Cytotoxicity call data for 56 compounds are collected here from the antibiotic and cytotoxicity screens of Wong et al. (2023).

Each structure is given as a SMILES string. Out of some 39,000 compounds screened, about 3,300 (8.5%) were called active. The entries come from a sample that favours actives as a whole.

For this assay, the system named is HepG2. Nature of the assay: cytotoxicity call (relative viability < 0.9). Conditions: 10 µM.
`C[C@@H]1CN([C@H](C)CO)C(=O)c2cc(NC(=O)NC3CCCCC3)ccc2O[C@@H](C)CCCCO[C@H]1CN(C)Cc1ccccc1`: the cytotoxicity call is “inactive”.
Next, `COc1ccc(COC[C@@]23Oc4ccccc4[C@@H](NC(=O)N2C(=O)c2ccccc2)[C@H]3CO[Si](C)(C)C(C)(C)C)cc1`: “inactive”.
Turning to `C[C@H]1CN([C@@H](C)CO)C(=O)c2cc(NS(=O)(=O)c3ccc(F)cc3)ccc2O[C@H]1CN(C)Cc1ccc(-c2ccccc2)cc1`, the cytotoxicity call is “inactive”.
As for `CCS(=O)(=O)N1CC[C@]2(CC1)CN([C@H](CO)c1c2c2ccc(cc2n1C)OC)C(=O)Nc1c(noc1C)C`, the cytotoxicity call is “inactive”.
Turning to `C[C@H](CO)N1C[C@H](C)[C@H](CN(C)Cc2ccc3c(c2)OCO3)Oc2ccc(NC(=O)Nc3cccc4ccccc34)cc2C1=O`, the cytotoxicity call is “inactive”.
Next, `COc1ccc(S(=O)(=O)Nc2ccc3c(c2)C(=O)N([C@@H](C)CO)C[C@H](C)[C@H](CN(C)Cc2ccc(Oc4ccccc4)cc2)O3)cc1`: “inactive”.
Next, `CCCNC(=O)c1cc2c(c(-c3cccc(-c4cc5ccccc5o4)c3)n1)[C@H](CCO)N(C(=O)NC(C)C)C2`: “inactive”; `C[C@@H]1CN([C@@H](C)CO)C(=O)c2cc(NS(=O)(=O)c3ccccc3)ccc2O[C@@H]1CN(C)S(C)(=O)=O`: “inactive”.
Next, `Nc1nnc(C(=O)N2CCCCC2)[nH]1`: “inactive”.
As for `C[C@H]1CN([C@@H](C)CO)C(=O)c2cccc(NC(=O)c3cnccn3)c2O[C@H]1CN(C)C(=O)Nc1ccc2c(c1)OCO2`, the cytotoxicity call was “inactive”.
Next, `C[C@@H]1CN([C@H](C)CO)C(=O)c2cccc(NC(=O)Nc3ccc(F)cc3)c2O[C@@H]1CN(C)Cc1ccc(Cl)c(Cl)c1`: “inactive”; `C[C@H](CO)N1C[C@H](C)[C@@H](CN(C)S(=O)(=O)c2ccccc2)OCCCC[C@H](C)Oc2ccc(NC(=O)NC3CCCCC3)cc2C1=O`: “inactive”.
Next, `COc1ccc(S(=O)(=O)N(C)C[C@H]2OCCCC[C@@H](C)Oc3ccc(NS(=O)(=O)c4ccc(Cl)cc4)cc3C(=O)N([C@@H](C)CO)C[C@H]2C)cc1`: “active”; `CCN(CCCc1ccccc1)CCCc1ccccc1.O=C(O)CC(O)(CC(=O)O)C(=O)O`: “inactive”.
Next, `C[C@@H]1CN([C@H](C)CO)C(=O)c2cc(NC(=O)NC3CCCCC3)ccc2O[C@H]1CN(C)C(=O)Nc1ccc(C(F)(F)F)cc1`: “inactive”; `C[C@H]1CCCCO[C@H](CN(C)Cc2ccc(Cl)c(Cl)c2)[C@@H](C)CN([C@@H](C)CO)C(=O)c2cc(NC(=O)Nc3ccc(F)cc3)ccc2O1`: “active”; `Cc1ccc(S(=O)(=O)N2C[C@@H](O)COC[C@H]3O[C@H](CC(=O)NCc4ccccc4Cl)CC[C@@H]32)cc1`: “inactive”.
As to `C[C@H]1CN([C@@H](C)CO)C(=O)c2cc(NC(=O)Cn3cnnn3)ccc2O[C@H]1CN(C)C(=O)Nc1ccccc1`, the cytotoxicity call was “active”.
Next, `COc1ccc(NC(=O)Nc2ccc3c(c2)C(=O)N([C@H](C)CO)C[C@@H](C)[C@@H](CN(C)Cc2ccccc2)OCCCC[C@@H](C)O3)cc1`: “inactive”; `O=C(N[C@H](c1ccc(F)cc1)c1ccc2ccccc2n1)C1CCN(Cc2ccc(Oc3ccccc3)cc2)CC1`: “active”; `N#CCC(=O)N1CCSCC1`: “inactive”.
`C[C@H]1CN([C@@H](C)CO)S(=O)(=O)c2ccc(C#Cc3ccncc3)cc2O[C@H]1CN(C)C(=O)C1CCOCC1`: the cytotoxicity call is “active”.
In the case of `O=C(C[C@H]1CC[C@H]2[C@@H](COC[C@@H](O)CN2C(=O)Nc2ccc(F)cc2)O1)NCCCN1CCOCC1`, the cytotoxicity call is “inactive”.
Next, `CC(C)NC(=O)Nc1cccc2c1O[C@H](CN(C)Cc1ccc(C(=O)O)cc1)[C@H](C)CN([C@H](C)CO)C2=O`: “inactive”; `COc1ccc(NC(=O)Nc2cccc3c2O[C@H](CN(C)Cc2ccc(-c4ccccc4)cc2)[C@H](C)CN([C@H](C)CO)C3=O)cc1`: “active”.
Next, `C[C@@H]1CN([C@@H](C)CO)C(=O)c2cc(NS(=O)(=O)c3ccc(Cl)cc3)ccc2O[C@@H](C)CCCCO[C@H]1CN(C)Cc1ccc(C(=O)O)cc1`: “inactive”; `CCS(=O)(=O)N1CC[C@]2(CC1)CN([C@@H](CO)c1[nH]c3cc(ccc3c12)OC)C(=O)c1ccc(cc1)F`: “inactive”; `COc1ccc2c3c([nH]c2c1)[C@H](CO)N(Cc1ccc(cc1)Cl)C[C@]13CN(CCc2ccccc2)C1`: “active”.
Next, `Cc1ccc(S(=O)(=O)Nc2ccc3c(c2)C(=O)N([C@H](C)CO)C[C@H](C)[C@H](CN(C)C(=O)CCC(F)(F)F)OCCCC[C@H](C)O3)cc1`: “inactive”.
Regarding `COc1ccc2c3c(n(c2c1)C)[C@@H](CO)N(C[C@]13CCN(CC1)CC1CCOCC1)C(=O)Cc1ccccn1`, the cytotoxicity call is “inactive”.
Next, `Cc1ccc(S(=O)(=O)NCCC(=O)N2CCOCCOCCOCC2)cc1`: “inactive”; `COc1ccc(S(=O)(=O)N(C)C[C@@H]2Oc3ccc(NC(=O)CCCN(C)C)cc3C(=O)N([C@@H](C)CO)C[C@H]2C)cc1`: “inactive”; `C[C@@H]1CN([C@@H](C)CO)C(=O)c2cccc(NC(=O)Nc3cccc4ccccc34)c2O[C@H]1CN(C)S(=O)(=O)c1cccs1`: “inactive”.
On to `C[C@@H]1CN([C@H](C)CO)C(=O)c2c(c3ccccc3n2C)-c2ccccc2CO[C@@H]1CN(C)Cc1ccc(O)cc1`, for which the cytotoxicity call is “inactive”.
Next, `C[C@H](CO)N1C[C@H](C)[C@@H](CN(C)S(=O)(=O)c2ccc(Cl)cc2)Oc2ccc(NC(=O)CCN3CCOCC3)cc2CC1=O`: “inactive”; `C=CC[C@H](CC(=O)N(CCO)Cc1ccccc1)C(=O)N[C@@H](COC(=O)[C@@H](CC=C)Cc1ccc(F)cc1)Cc1c[nH]c2ccccc12`: “active”.
Next, `C[C@@H]1CN([C@@H](C)CO)C(=O)c2cc(NC(=O)Cc3ccccc3)ccc2O[C@H]1CN(C)Cc1ccc(Oc2ccccc2)cc1`: “inactive”; `CC1(C)S[C@@H]2[C@H](NC(=O)[C@H](N)c3ccc(O)cc3)C(=O)N2[C@H]1C(=O)O`: “inactive”; `COc1ccc(NC(=O)Nc2ccc3c(c2)C(=O)N([C@@H](C)CO)C[C@@H](C)[C@@H](CN(C)Cc2ccc(Cl)c(Cl)c2)O3)cc1`: “inactive”.
In the case of `C[C@H](CO)N1C[C@H](C)[C@@H](CN(C)Cc2ccc(Cl)c(Cl)c2)OCCCC[C@H](C)Oc2ccc(NS(=O)(=O)c3ccc(F)cc3)cc2C1=O`, the cytotoxicity call is “inactive”.
Next, `C[C@H](CO)N1C[C@H](C)[C@H](CN(C)C(=O)Nc2ccccc2)Oc2ccc(NC(=O)CCN3CCOCC3)cc2CC1=O`: “inactive”; `COc1ccc(-c2cc(=O)c3c(O)cc(O[C@@H]4O[C@H](CO[C@@H]5O[C@@H](C)[C@H](O)[C@@H](O)[C@H]5O)[C@@H](O)[C@H](O)[C@H]4O)cc3o2)cc1O`: “inactive”; `C[C@@H]1CN([C@@H](C)CO)C(=O)c2cc(N(C)C)ccc2O[C@@H](C)CCCCO[C@H]1CN(C)C(=O)CCCN(C)C`: “inactive”.
Next, `CN1CCN(C(=O)C[C@H]2CC[C@H]3[C@@H](COC[C@H](O)CN3C(=O)Nc3ccc4c(c3)OCO4)O2)CC1`: “inactive”; `CC[C@H](C)[C@H]1O[C@]2(C=C[C@@H]1C)C[C@@H]1C[C@@H](C/C=C(\C)[C@@H](O[C@H]3C[C@H](OC)[C@@H](O[C@H]4C[C@H](OC)[C@@H](NC(C)=O)[C@H](C)O4)[C@H](C)O3)[C@@H](C)/C=C/C=C3\CO[C@@H]4[C@H](O)C(C)=C[C@@H](C(=O)O1)[C@]34O)O2`: “active”.
Next, `CN(C)C(=O)C[C@@H]1CC[C@@H](NC(=O)C2CCOCC2)[C@@H](CO)O1`: “inactive”; `CC[C@@H](O)C[C@H]1CC[C@H]([C@@H](C)C(=O)O[C@@H](C)C[C@H]2CC[C@H]([C@@H](C)C(=O)O[C@@H](C)C[C@H]3CC[C@H]([C@@H](C)C(=O)O[C@@H](C)C[C@H]4CC[C@H]([C@@H](C)C(=O)O)O4)O3)O2)O1`: “active”.
With `C[C@@H]1O[C@@H](O[C@H]2[C@H](O[C@H]3[C@H](O)[C@@H](O[C@@H]4O[C@H](CO)[C@@H](O)[C@H](O)[C@H]4O)[C@H](O[C@H]4CC[C@]5(C)[C@H]6CC[C@]78OC[C@@]9(CCC(C)(C)C[C@@H]97)[C@H](O)C[C@@]8(C)[C@]6(C)CC[C@H]5C4(C)C)O[C@@H]3C(=O)O)O[C@H](CO)[C@H](O)[C@@H]2O)[C@H](O)[C@H](O)[C@H]1O`, the cytotoxicity call was “active”.
Next, `O=S1(=O)CO[C@@H](c2ccccc2)CN1`: “inactive”.
Next, `Cc1ccc(S(=O)(=O)Nc2ccc3c(c2)C(=O)N([C@@H](C)CO)C[C@@H](C)[C@H](CN(C)Cc2ccc(C(F)(F)F)cc2)O3)cc1`: “inactive”; `C[C@@H]1CN([C@@H](C)CO)C(=O)c2cc(C#Cc3cccnc3)cnc2O[C@@H]1CN(C)S(=O)(=O)c1ccccc1F`: “inactive”; `C[C@H]1CN([C@@H](C)CO)C(=O)c2cc(NC(=O)CCCN(C)C)ccc2O[C@@H]1CN(C)C(=O)Nc1ccc2c(c1)OCO2`: “inactive”.
Next, `C=C(C)CNc1nc(-c2ccccc2)c(-c2ccccc2)s1`: “inactive”; `COc1ccc(NC(=O)Nc2ccc3c(c2)[C@H]2C[C@H](CC(=O)N4CCN(C)CC4)O[C@H](CO)[C@H]2O3)cc1`: “inactive”; `COc1ccc(NC(=O)[C@@H]2[C@H](c3ccc(C)cc3)CC(=O)N2C(=O)OCc2ccccc2)c2ncccc12`: “inactive”.
With `C[C@@H]1CCCCO[C@H](CN(C)S(=O)(=O)c2ccc(F)cc2)[C@H](C)CN([C@H](C)CO)C(=O)c2cc(NC(=O)Nc3ccc(F)cc3)ccc2O1`, the cytotoxicity call is “active”.
